Measurements: PubChem BioAssay (NCATS)
Values joined by “and” are separate entries in the source; they are usually repeats but may differ in a detail not shown here. Equal entries are not always repeated. Values without a mark were called inactive. Records with an inconclusive call do not appear. A call without a number means that no potency is given here. Active and inactive are the calls of the source.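 The calls were made as follows, unless noted: active = dose-dependent loss of cell ATP signal giving a full or clear fitted curve, ranked by lower potency value; inconclusive = weak partial curve or response only at the top dose; inactive = no loss of viability signal.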

Legend:
[1] = qHTS assay to identify small molecules that stimulate interleukin-8 (IL-8) secretion (AID 651758; active = well fitted activation curve with a large enough effect in the signal ratio; the % refers to the signal ratio; also: potency is read from the fitted curve at half-maximal effect)
Outline: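 Secreted IL-8 measured by TR-FRET sandwich (cryptate and XL665 antibodies) from THP-1 cells exposed to compound overnight (16 hrs, 37 C).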

[2] = Cell Viability - Jurkat (AID 426); details: qHTS; also: potency is read from the fitted curve at half-maximal effect
Outline: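 Jurkat (clone E6-1, human T-cell leukemia) cells, 5000/well in complete medium, were exposed to compound for 40 hr at 37 °C. Viability was read as intracellular ATP by CellTiter-Glo luminescence; AC50 came from Hill fits of concentration-response data.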

[3] = target: Cytochrome P450 3A4 (Homo sapiens) (UniProt P08684); assay: qHTS Assay for Activators of Cytochrome P450 3A4 (AID 885; active = well fitted curve in the direction sought with a large enough effect; an effect the other way counts as inactive or inconclusive; also: nearly all actives have a fitted effect of over 65% in size)
Chain of Cytochrome P450 3A4 (Homo sapiens) (P08684 whole entry, looked up): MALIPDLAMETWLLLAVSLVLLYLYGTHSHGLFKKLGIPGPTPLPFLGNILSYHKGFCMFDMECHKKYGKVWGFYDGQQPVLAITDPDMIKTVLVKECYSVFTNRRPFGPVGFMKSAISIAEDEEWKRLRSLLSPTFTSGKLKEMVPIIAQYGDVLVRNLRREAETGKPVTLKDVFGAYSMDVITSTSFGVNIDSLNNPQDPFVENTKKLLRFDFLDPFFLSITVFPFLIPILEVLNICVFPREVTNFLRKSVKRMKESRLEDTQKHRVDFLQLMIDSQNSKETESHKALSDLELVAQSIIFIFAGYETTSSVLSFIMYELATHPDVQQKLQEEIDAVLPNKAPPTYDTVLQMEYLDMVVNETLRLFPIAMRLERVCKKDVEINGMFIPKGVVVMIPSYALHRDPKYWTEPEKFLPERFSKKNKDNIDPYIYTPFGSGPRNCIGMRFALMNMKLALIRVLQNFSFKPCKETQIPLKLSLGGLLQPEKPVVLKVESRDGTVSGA
Outline: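 Signal was normalized against complete inhibition by 57 uM ketoconazole. The reaction used 20nM CYP3A4 with 25uM Luciferin-PPXE, 10-min compound preincubation and a 60-min NADPH-supported step at RT.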

[4] = Confirmation and Secondary Assay for Modulators of Hemoglobin Beta Chain Splicing at IVS2 654 locus (AID 910; active = well fitted curve in the direction sought with a large enough effect; an effect the other way counts as inactive or inconclusive;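 also: HeLa cells stably carrying EGFP split by mutant beta-globin IVS2-654 intron; per-well total GFP intensity by laser scanning cytometry after 2-day treatment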)
Outline: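 Readout: per-well total peak green fluorescence (488 nm ex, 500–520 nm em) from objects 5–250 µm, reflecting correct splicing of an EGFP-654 reporter. Compounds were applied for 2 days at 37 °C to overnight-plated HeLa EGFP-654 cells; controls were DMSO and 500 nM IVS2-654 PNA.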

[5] = Confirmation and Secondary Assay for Modulators of Hemoglobin Beta Chain Splicing at IVS2 705 locus (AID 930; active = well fitted curve in the direction sought with a large enough effect; an effect the other way counts as inactive or inconclusive;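 also: HeLa cells stably expressing the EGFP-705 splicing reporter; GFP fluorescence per well restored by corrected splicing of the IVS2-705 intron in EGFP; series mostly up to about 46 µM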)
Outline: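 HeLa IVS2-705 EGFP reporter cells, 500/well, compound 2 d at 37C; correct splicing yields fluorescent EGFP. Control: 500 nM antisense PNA. Read-out: total peak GFP intensity.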

[6] = target: Ubiquitin carboxyl-terminal hydrolase 1 (Homo sapiens) (UniProt O94782); assay: Inhibitors of USP1/UAF1: Pilot qHTS (AID 504865; active = well fitted curve in the direction sought with a large enough effect; an effect the other way counts as inactive or inconclusive;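 also: rhodamine fluorescence freed from ubiquitin-rhodamine substrate followed over time; top concentration of the series differs between compounds; nearly all actives have a fitted effect of over 35% in size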)
Chain of Ubiquitin carboxyl-terminal hydrolase 1 (Homo sapiens) (O94782 whole entry, looked up): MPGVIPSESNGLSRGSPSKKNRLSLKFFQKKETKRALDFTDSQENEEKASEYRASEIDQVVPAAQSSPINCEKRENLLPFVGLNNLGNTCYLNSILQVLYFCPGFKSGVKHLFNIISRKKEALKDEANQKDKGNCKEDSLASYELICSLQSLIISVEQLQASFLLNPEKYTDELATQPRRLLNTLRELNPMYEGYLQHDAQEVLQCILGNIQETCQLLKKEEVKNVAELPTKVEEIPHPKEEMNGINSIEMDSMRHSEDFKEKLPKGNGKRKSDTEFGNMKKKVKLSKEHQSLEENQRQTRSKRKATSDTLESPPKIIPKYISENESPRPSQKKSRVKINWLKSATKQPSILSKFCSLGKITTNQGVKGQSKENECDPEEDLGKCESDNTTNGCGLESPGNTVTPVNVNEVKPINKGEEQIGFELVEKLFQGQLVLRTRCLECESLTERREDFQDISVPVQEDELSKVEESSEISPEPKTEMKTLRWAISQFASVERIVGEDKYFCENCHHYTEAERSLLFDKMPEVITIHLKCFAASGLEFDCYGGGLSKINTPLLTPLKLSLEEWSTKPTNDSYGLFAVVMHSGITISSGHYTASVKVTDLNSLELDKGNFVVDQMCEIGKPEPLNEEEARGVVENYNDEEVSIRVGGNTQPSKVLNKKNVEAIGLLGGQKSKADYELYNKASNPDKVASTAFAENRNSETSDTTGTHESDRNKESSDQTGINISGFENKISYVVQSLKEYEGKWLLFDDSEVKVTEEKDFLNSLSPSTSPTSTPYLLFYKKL
Outline: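 Enzyme-free wells gave the negative control, while test wells held 1nM USP1/UAF1 preincubated with compound for 15 min at room temperature. Ub-Rho at 150nM final started the reaction, and fluorescence at 480/540 nm was recorded kinetically.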

[7] = target: Androgen receptor (Homo sapiens) (UniProt P10275); assay: qHTS assay for small molecule agonists of androgen receptor signaling (AID 588515; active = well fitted curve in the direction sought with a large enough effect in the signal ratio, with a control signal flat; the % refers to the signal ratio); details: AR-UAS-bla HEK293, beta-lactamase ratio, agonist 16 h; active compounds read high
Chain of Androgen receptor (Homo sapiens) (P10275 whole entry, looked up): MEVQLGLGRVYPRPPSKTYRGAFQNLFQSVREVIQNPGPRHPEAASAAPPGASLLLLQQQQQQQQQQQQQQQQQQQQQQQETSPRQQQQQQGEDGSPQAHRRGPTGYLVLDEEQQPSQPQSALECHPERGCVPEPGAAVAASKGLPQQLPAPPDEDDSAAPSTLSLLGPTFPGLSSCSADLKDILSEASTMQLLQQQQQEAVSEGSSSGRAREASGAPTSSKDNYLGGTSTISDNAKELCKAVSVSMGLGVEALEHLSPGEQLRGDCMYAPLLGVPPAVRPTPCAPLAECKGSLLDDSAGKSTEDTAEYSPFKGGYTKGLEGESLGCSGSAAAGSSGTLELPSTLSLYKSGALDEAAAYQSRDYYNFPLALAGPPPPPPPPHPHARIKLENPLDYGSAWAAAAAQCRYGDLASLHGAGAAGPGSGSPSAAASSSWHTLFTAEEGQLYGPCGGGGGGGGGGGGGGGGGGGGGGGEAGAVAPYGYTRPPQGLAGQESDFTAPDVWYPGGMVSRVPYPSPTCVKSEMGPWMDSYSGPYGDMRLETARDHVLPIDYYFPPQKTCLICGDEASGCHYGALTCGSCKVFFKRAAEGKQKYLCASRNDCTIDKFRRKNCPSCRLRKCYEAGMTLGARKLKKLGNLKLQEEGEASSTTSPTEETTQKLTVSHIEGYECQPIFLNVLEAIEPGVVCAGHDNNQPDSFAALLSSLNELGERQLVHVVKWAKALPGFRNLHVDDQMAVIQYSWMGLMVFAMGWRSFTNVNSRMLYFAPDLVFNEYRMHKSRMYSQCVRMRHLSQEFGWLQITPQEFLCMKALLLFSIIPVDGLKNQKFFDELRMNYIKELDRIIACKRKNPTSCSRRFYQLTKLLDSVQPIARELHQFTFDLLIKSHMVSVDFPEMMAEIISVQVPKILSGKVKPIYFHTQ
Outline: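 EC50 and efficacy came from Hill fits of titrations (up to 92 uM) normalized to 30 nM R1881 as 100% and DMSO as 0%. Compound exposure was 16 h at 37 C on AR-UAS-bla HEK293 cells, with a 405/460/530 nm CCF4 fluorescence read.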

[8] = target: Peroxisome proliferator-activated receptor delta (Homo sapiens) (UniProt Q03181); assay: qHTS assay for small molecule antagonists of peroxisome proliferator-activated receptor delta signaling (AID 588535; active = well fitted inhibition curve with a large enough effect in the signal ratio, with a control signal flat, not every such curve was filed as active; the % refers to the signal ratio)
Chain of Peroxisome proliferator-activated receptor delta (Homo sapiens) (Q03181 whole entry, looked up): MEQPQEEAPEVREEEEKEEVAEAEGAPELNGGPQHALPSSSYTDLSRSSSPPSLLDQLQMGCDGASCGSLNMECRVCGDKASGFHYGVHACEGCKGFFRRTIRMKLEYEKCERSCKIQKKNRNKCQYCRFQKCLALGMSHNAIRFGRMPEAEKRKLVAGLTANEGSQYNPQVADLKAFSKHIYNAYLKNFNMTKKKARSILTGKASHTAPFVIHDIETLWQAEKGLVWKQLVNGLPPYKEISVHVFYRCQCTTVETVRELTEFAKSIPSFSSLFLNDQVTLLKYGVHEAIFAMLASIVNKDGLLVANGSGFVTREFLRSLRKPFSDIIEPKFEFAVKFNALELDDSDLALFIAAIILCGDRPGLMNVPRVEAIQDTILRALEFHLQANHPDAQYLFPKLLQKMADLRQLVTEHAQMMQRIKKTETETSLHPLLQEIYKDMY
Outline: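 Cell-based beta-lactamase assay in antagonist mode: 4000 HEK293T PPAR-delta-UAS-bla cells per well, 5 hr preincubation then 18 hr compound incubation at 37 C. IC50 obtained by Hill equation fitting.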

[9] = target: Androgen receptor (Homo sapiens) (UniProt P10275); assay: qHTS assay for small molecule antagonists of androgen receptor signaling (AID 588516; active = well fitted curve in the direction sought with a large enough effect in the signal ratio, with a control signal flat, not every such curve was filed as active; the % refers to the signal ratio)
Outline: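 Compounds tested in titration against 10 nM R1881 in AR-responsive bla reporter HEK 293 cells; CCF4 fluorescence (460/530 nm) after 16 h exposure gave IC50 and efficacy.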

In the case of CC(C)(C)c1ccccc1O, the Potency [1] is reported as “inactive”.

In the case of COP(=S)(OC)SCn1nnc2ccccc2c1=O, the Potency [2] is reported as over 92 µM, the Potency [3] is reported as “inactive” and the outcome [4] is reported as “inactive”. For the same compound, the outcome [5] was “inactive”, the Potency [6] was “inactive” and the activation [7] was -9.55% and -1.17%.

With Cc1cc(C)cc(OP(=O)(Oc2cc(C)cc(C)c2)Oc2cc(C)cc(C)c2)c1 the Potency [3] was “inactive”.

With CC(C)(COCC1CO1)COCC1CO1 (centres undefined) the outcome [8] was “inactive” and the Potency [1] was “inactive”.

For CCOS(C)(=O)=O, the outcome [8] was “inactive”.

In the case of O=S(=O)(O)F, the outcome [8] is reported as “inactive”.

In the case of Oc1cc(Cl)cc(Cl)c1, the Potency [1] is reported as “inactive”.

In the case of C[N+](=O)[O-], the outcome [8] is reported as “inactive”.

With C=C(Cl)CSC(=S)N(CC)CC the Potency [2] was over 92 µM, the Potency [3] was “inactive” and the outcome [8] was “inactive”.

For COC(=O)Nc1nc2ccccc2[nH]1, the activation [7] was 10.4% and 9.09%.

With N#CC(Cl)(Cl)Cl the activation [7] was -3.49% and the outcome [9] was “inactive”.

In the case of c1ccc(NNc2ccccc2)cc1, the outcome [8] is reported as “inactive” and the Potency [1] is reported as “inactive”.

With Nc1ccc([N+](=O)[O-])cc1N the outcome [8] was “inactive”.

For CN(C)C(=O)Nc1ccc(Cl)cc1, the outcome [8] was “inactive” and the Potency [1] was “inactive”.

For O=[N+]([O-])c1ccccc1O, the Potency [1] was “inactive”.

With COC(C)(C)C the outcome [8] was “inactive”.

In the case of O=Cc1ccc(Cl)cc1Cl, the outcome [8] is reported as “inactive”.

For O=C(O)C(Br)CBr (centres undefined), the outcome [8] was “inactive”.

In the case of CN1CSC(=S)N(C)C1, the Potency [2] is reported as 57.6 µM (active).

With Nc1ccc(Cc2ccc(N)c(Cl)c2)cc1Cl the Potency [3] was “inactive”.

For Oc1c(Cl)c(Cl)cc(Cl)c1Cl, the Potency [2] was 49.1 µM (active), the activation [7] was -20.1% and the outcome [8] was “inactive”.

For ClCCCCl, the outcome [8] was “inactive”.

With O=[N+]([O-])c1c(Cl)c(Cl)c(Cl)c(Cl)c1Cl the Potency [2] was over 92 µM, the activation [7] was 15.3% and 4.1% and the outcome [9] was “inactive”. The outcome [8] was “inactive”.

With Nc1ccc2ccccc2c1 the Potency [3] was “inactive” and the Potency [1] was “inactive”.

With CC(=O)NNc1ccccc1 the Potency [3] was “inactive”, the activation [7] was 7.34% and the outcome [9] was “inactive”.

CCCCC(CC)COC(=O)c1ccc(C(=O)OCC(CC)CCCC)c(C(=O)OCC(CC)CCCC)c1 (centres undefined) gave an activation [7] of -4.73%.

In the case of O=[N+]([O-])/C=C/c1ccccc1, the Potency [2] is reported as 9.79 µM (active).

With CCCCCC[N+](=O)[O-] the activation [7] was 8.93%.

With O=c1ccc(=O)[nH][nH]1 the Potency [2] was over 92 µM, the activation [7] was 2.82% and 4.44% and the outcome [9] was “inactive”.

In the case of Cc1cnc[nH]1, the Potency [2] is reported as over 92 µM and the activation [7] is reported as -7.55%.

With ClCCOCCCl the Potency [2] was over 92 µM and the outcome [8] was “inactive”.

In the case of Nc1cc(Cl)cc(Cl)c1, the Potency [2] is reported as over 92 µM, the Potency [3] is reported as “inactive” and the outcome [8] is reported as “inactive”.

In the case of Nc1ccc(-c2ccc(N)cc2)cc1, the Potency [2] is reported as over 92 µM and the Potency [3] is reported as “inactive”.

In the case of O=C(Cl)OCc1ccccc1, the Potency [2] is reported as over 92 µM and the Potency [1] is reported as “inactive”.

Work on COC(=O)c1ccccc1N yielded a Potency [2] of over 92 µM.

With O=C(Cl)c1ccccc1F the outcome [8] was “inactive”.

For N#CCCC#N, the Potency [2] was over 92 µM and the outcome [8] was “inactive”.

Nc1cc(Cl)ccc1Cl gave a Potency [2] of over 92 µM.

In the case of CCCCCOC(=O)c1ccccc1C(=O)OCCCCC, the Potency [2] is reported as over 92 µM, the Potency [3] is reported as “inactive” and the Potency [1] is reported as “inactive”.

For CC(C)OS(C)(=O)=O, the Potency [2] was over 92 µM, the outcome [8] was “inactive” and the Potency [1] was “inactive”.

With Cc1cc(N=Nc2ccccc2C)ccc1N the Potency [3] was “inactive”, the activation [7] was -4.45% and the outcome [9] was “inactive”. For the same compound, the outcome [8] was “inactive” and the Potency [1] was “inactive”.

For BrCC(Br)(Br)Br, the activation [7] was 1.19% and the Potency [1] was 42.2 µM (active).

For O=[N+]([O-])c1ccc(Cl)c(Cl)c1Cl, the Potency [2] was over 92 µM and the outcome [8] was “inactive”.

For O=[N+]([O-])c1ccc2c3c(cccc13)CC2, the Potency [2] was over 92 µM, the Potency [3] was “inactive” and the outcome [8] was “inactive”. The Potency [1] was “inactive”.

For ClC(Br)Br, the Potency [2] was over 92 µM, the outcome [8] was “inactive” and the Potency [1] was “inactive”.

In the case of CC(C)[N+](=O)[O-], the Potency [1] is reported as “inactive”.

For O=C(O)c1cccc(Cl)c1, the Potency [2] was over 92 µM, the outcome [8] was “inactive” and the Potency [1] was “inactive”.

For N#CCCCCC#N, the Potency [2] was over 92 µM and the Potency [1] was “inactive”.
